{
  "source": "PubChem BioAssay (Tox21)",
  "key": {"[1]": {"biological_target": "Cytochrome P450 2D6 (Homo sapiens) (UniProt P10635)", "sequence (P10635 whole entry, looked up)": "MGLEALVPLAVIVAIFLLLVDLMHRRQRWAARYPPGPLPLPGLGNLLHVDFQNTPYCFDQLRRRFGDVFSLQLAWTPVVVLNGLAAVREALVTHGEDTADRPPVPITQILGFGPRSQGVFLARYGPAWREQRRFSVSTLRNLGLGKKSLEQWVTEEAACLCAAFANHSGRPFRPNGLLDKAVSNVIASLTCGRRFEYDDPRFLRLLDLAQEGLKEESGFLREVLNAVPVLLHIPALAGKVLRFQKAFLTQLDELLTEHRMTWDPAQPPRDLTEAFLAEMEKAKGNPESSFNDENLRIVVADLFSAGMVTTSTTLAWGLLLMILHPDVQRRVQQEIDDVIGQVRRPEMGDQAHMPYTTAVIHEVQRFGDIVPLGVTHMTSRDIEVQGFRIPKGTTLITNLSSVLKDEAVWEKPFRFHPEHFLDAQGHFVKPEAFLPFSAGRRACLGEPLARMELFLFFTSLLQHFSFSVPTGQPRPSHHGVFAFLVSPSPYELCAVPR", "test": "Cytochrome P450 Family 2 Subfamily D Member 6 (CYP2D6) small molecule antagonists: luciferase reporter qHTS assay (AID 1671196); further: nearly all actives have a fitted effect of over 50% in size; further: potency means the concentration at half of the fitted maximal effect", "in_short": "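P450-Glo format: CYP2D6 converts a proluciferin substrate to luciferin in an NADPH-driven reaction lasting 1 h at room temperature. Light output, proportional to CYP2D6 activity, reflects interference by test chemicals.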"}, "[2]": {"biological_target": "Cytochrome P450 2C19 (Homo sapiens) (UniProt P33261)", "sequence (P33261 whole entry, looked up)": "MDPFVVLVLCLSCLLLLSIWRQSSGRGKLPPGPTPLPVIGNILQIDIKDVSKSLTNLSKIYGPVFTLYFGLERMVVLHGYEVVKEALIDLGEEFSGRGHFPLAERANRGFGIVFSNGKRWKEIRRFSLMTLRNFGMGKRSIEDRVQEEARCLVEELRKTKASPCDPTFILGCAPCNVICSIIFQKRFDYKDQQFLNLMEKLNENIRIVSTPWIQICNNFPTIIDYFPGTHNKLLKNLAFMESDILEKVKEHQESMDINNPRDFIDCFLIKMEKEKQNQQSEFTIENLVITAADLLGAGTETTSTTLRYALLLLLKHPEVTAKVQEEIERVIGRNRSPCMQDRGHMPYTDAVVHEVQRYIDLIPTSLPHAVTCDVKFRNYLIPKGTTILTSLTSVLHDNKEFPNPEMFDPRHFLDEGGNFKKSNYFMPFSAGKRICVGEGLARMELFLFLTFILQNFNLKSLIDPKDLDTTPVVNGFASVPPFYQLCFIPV", "test": "Cytochrome P450 Family 2 Subfamily C Member 19 (CYP2C19) small molecule antagonists: luciferase reporter qHTS assay (AID 1671197); further: nearly all actives have a fitted effect of over 65% in size; further: potency means the concentration at half of the fitted maximal effect", "in_short": "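Compounds were tested on CYP2C19 activity via proluciferin conversion to luciferin. The 37C, 1 h reaction followed NADPH addition; detection reagent stopped it.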"}, "[3]": {"biological_target": "Cytochrome P450 2C9 (Homo sapiens) (UniProt P11712)", "sequence (P11712 whole entry, looked up)": "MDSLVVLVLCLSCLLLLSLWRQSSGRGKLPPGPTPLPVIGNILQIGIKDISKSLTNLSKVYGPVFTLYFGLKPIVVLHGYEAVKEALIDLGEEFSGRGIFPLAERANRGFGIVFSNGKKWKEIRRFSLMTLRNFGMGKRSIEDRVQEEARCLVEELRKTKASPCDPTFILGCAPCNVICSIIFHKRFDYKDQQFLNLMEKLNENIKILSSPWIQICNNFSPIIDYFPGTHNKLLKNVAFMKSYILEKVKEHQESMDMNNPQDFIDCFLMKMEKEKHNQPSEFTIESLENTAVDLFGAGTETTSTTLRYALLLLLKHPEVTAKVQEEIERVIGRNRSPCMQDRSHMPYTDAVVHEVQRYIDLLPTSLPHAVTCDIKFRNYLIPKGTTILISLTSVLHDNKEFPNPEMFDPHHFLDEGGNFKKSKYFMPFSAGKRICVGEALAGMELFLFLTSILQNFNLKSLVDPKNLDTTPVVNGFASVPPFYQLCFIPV", "test": "Cytochrome P450 Family 2 Subfamily C Member 9 (CYP2C9) small molecule antagonists: luciferase reporter qHTS assay (AID 1671198); further: nearly all actives have a fitted effect of over 50% in size; further: potency means the concentration at half of the fitted maximal effect", "in_short": "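P450-Glo proluciferin substrate with CYP2C9 enzyme; 10 min RT preincubation, then NADPH regeneration 1 h at 37C; luciferin detection reagent 20 min RT, luminescence in relative luminescence units.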"}, "[4]": {"biological_target": "Voltage-gated inwardly rectifying potassium channel KCNH2 (Homo sapiens) (UniProt Q12809)", "sequence (Q12809 whole entry, looked up)": "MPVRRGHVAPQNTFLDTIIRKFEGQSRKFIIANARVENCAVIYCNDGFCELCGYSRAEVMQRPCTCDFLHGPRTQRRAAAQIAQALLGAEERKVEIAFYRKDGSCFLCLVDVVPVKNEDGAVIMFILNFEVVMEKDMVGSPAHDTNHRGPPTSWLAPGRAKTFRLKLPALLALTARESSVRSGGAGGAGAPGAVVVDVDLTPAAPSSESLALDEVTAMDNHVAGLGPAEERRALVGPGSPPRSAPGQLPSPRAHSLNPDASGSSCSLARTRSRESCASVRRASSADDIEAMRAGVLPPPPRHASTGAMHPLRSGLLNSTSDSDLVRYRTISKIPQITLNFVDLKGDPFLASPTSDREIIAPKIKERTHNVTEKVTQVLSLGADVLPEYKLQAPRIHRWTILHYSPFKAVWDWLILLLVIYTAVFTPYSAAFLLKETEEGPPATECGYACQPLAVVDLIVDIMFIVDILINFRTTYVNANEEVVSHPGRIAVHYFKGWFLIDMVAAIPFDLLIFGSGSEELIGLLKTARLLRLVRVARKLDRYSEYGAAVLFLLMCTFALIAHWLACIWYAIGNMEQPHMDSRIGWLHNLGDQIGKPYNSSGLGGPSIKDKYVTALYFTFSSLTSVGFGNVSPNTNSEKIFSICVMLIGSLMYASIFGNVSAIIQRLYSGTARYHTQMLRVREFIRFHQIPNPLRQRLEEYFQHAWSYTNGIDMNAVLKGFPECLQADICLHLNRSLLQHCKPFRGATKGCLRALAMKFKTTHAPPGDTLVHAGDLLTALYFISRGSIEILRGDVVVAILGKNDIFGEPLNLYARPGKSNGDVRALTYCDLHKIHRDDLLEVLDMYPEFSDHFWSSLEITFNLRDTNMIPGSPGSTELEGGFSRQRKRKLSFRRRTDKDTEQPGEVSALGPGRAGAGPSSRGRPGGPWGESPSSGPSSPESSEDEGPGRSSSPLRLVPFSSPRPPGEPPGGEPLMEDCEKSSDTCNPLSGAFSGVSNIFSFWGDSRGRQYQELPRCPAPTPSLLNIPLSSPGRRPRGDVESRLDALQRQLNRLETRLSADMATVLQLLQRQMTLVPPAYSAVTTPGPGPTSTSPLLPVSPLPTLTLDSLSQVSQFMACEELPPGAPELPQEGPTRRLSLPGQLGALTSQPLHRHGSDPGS", "test": "Human Ether-a-go-go-Related Gene (hERG) channel small molecule antagonists: fluorescence cell-based qHTS assay (AID 1671200);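 further: hERG-expressing U2OS cells given a thallium stimulus after FluxOR II dye loading; series mostly up to about 77 µM; nearly all actives have a fitted effect of over 50% in size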", "in_short": "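Quantitative HTS in hERG-U2OS cells: thallium entry through the channel reports activity, read as continuous 480/540 nm fluorescence over 2 min after stimulus addition.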"}, "[5]": {"biological_target": "Cytochrome P450 3A4 (Homo sapiens) (UniProt P08684)", "sequence (P08684 whole entry, looked up)": "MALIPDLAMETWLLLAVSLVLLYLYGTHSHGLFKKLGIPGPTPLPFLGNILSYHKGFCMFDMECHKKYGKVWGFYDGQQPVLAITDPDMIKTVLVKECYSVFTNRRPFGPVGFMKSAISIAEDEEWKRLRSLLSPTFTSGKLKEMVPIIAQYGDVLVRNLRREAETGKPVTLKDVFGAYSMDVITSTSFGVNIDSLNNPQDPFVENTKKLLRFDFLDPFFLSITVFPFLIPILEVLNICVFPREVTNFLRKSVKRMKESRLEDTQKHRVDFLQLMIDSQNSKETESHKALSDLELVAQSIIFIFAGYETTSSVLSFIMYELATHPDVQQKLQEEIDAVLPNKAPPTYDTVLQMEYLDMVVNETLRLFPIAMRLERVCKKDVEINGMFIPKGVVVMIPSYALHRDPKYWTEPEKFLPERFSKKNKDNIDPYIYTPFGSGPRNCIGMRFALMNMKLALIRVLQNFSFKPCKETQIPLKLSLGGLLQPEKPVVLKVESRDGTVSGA", "test": "Cytochrome P450 Family 3 Subfamily A Member 4 (CYP3A4) small molecule antagonists: luciferase reporter qHTS assay (AID 1671201); further: nearly all actives have a fitted effect of over 50% in size; further: potency means the concentration at half of the fitted maximal effect", "in_short": "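Inhibition of CYP3A4 is measured as loss of light: the enzyme converts a proluciferin substrate to luciferin, detected luminescently. Reaction ran 1 h at room temperature with NADPH regeneration after a 10 min compound preincubation.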"}, "[6]": {"biological_target": "Cytochrome P450 1A2 (Homo sapiens) (UniProt P05177)", "sequence (P05177 whole entry, looked up)": "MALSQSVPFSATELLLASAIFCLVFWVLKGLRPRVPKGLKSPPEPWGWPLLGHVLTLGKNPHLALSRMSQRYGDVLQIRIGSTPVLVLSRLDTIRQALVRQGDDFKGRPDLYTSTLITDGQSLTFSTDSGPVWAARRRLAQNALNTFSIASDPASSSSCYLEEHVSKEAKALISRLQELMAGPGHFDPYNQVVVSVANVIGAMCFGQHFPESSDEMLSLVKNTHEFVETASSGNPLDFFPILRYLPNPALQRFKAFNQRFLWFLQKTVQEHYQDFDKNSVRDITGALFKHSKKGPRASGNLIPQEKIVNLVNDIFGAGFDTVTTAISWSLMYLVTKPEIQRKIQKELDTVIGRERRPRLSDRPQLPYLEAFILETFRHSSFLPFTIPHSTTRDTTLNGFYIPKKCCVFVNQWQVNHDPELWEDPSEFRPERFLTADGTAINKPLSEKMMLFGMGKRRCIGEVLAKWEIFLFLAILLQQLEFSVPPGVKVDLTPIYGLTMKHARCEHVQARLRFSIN", "test": "Cytochrome P450 Family 1 Subfamily A Member 2 (CYP1A2) small molecule antagonists: luciferase reporter qHTS assay (AID 1671199); further: nearly all actives have a fitted effect of over 50% in size; further: potency means the concentration at half of the fitted maximal effect", "in_short": "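Inhibition of CYP1A2 conversion of proluciferin to luciferin, detected by luminescence. Reaction run 1 h at room temperature with NADPH regeneration after brief compound preincubation.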"}},
  "note": "Several values for one entry are separate records, joined by “and”; a condition that tells them apart may be missing. Identical values can stand only once. Results filed as inconclusive are left out. Entries that show only a call come without a potency. The source holds several records for some structures; these can differ, active in one and inactive in another. Activity calls are given as the source filed them. The call rests on the fitted dose curve; in most records, active means well fitted curve in the direction sought with a large enough effect in the repeat runs; inconclusive means weak or mixed curves; inactive means no such curve, though single readings can be large; an effect the other way counts as inactive or inconclusive.",
  "data": [
    {"compound": "Nc1nc2ncc(CNc3ccc(C(=O)N[C@@H](CCC(=O)O)C(=O)O)cc3)nc2c(=O)[nH]1", "values": [
      {"measurement": "Potency", "setting": "[1]", "result": "inactive"},
      {"measurement": "Potency", "setting": "[2]", "result": "56.4 µM (active) and inactive"},
      {"measurement": "Potency", "setting": "[3]", "result": "inactive"},
      {"measurement": "Potency", "setting": "[4]", "result": "inactive"},
      {"measurement": "Potency", "setting": "[5]", "result": "inactive"}
    ]},
    {"compound": "CC(C)(CO)COC(=O)C(C)(C)CO", "values": [
      {"measurement": "Potency", "setting": "[1]", "result": "inactive"},
      {"measurement": "Potency", "setting": "[2]", "result": "8.94 µM (active) and 39.9 µM (active)"},
      {"measurement": "Potency", "setting": "[6]", "result": "inactive"},
      {"measurement": "Potency", "setting": "[4]", "result": "inactive"},
      {"measurement": "Potency", "setting": "[5]", "result": "inactive"}
    ]},
    {"compound": "CCCCC(CC)C(=O)OCCOCCOCCOC(=O)C(CC)CCCC", "note": "(stereo unspecified)", "values": [
      {"measurement": "Potency", "setting": "[1]", "result": "inactive"},
      {"measurement": "Potency", "setting": "[2]", "result": "40.4 µM (active) and 17.8 µM (active)"},
      {"measurement": "Potency", "setting": "[3]", "result": "25.5 µM (active) and 7.96 µM (active)"},
      {"measurement": "Potency", "setting": "[4]", "result": "inactive"},
      {"measurement": "Potency", "setting": "[5]", "result": "7.18 µM (active) and 8.94 µM (active)"}
    ]},
    {"compound": "CC(=O)[C@@]1(O)CC[C@H]2[C@@H]3CCC4=CC(=O)CC[C@]4(C)[C@H]3CC[C@@]21C", "values": [
      {"measurement": "Potency", "setting": "[4]", "result": "inactive"}
    ]},
    {"compound": "CCCCCCCCCCC=CC1CC(=O)OC1=O", "note": "(stereo unspecified)", "values": [
      {"measurement": "Potency", "setting": "[2]", "result": "45 µM (active) and inactive"},
      {"measurement": "Potency", "setting": "[3]", "result": "71.4 µM (active) and 39.9 µM (active)"},
      {"measurement": "Potency", "setting": "[6]", "result": "inactive"},
      {"measurement": "Potency", "setting": "[5]", "result": "inactive"}
    ]},
    {"compound": "CCCCOCCOCCOC(=O)CCCCC(=O)OCCOCCOCCCC", "values": [
      {"measurement": "Potency", "setting": "[2]", "result": "22.5 µM (active) and 22.4 µM (active)"},
      {"measurement": "Potency", "setting": "[3]", "result": "11.3 µM (active) and 17.8 µM (active)"},
      {"measurement": "Potency", "setting": "[6]", "result": "inactive"},
      {"measurement": "Potency", "setting": "[5]", "result": "20.1 µM (active) and 31.7 µM (active)"}
    ]},
    {"compound": "O=C(O)c1cc(-c2ccccc2)nc2ccccc12", "values": [
      {"measurement": "Potency", "setting": "[2]", "result": "50.9 µM (active) and inactive"},
      {"measurement": "Potency", "setting": "[3]", "result": "43.9 µM (active)"},
      {"measurement": "Potency", "setting": "[6]", "result": "36.9 µM (active)"},
      {"measurement": "Potency", "setting": "[5]", "result": "inactive"}
    ]},
    {"compound": "CCC(C)C=O", "note": "(stereo unspecified)", "values": [
      {"measurement": "Potency", "setting": "[1]", "result": "inactive"},
      {"measurement": "Potency", "setting": "[2]", "result": "39.9 µM (active) and inactive"},
      {"measurement": "Potency", "setting": "[3]", "result": "inactive"},
      {"measurement": "Potency", "setting": "[6]", "result": "inactive"},
      {"measurement": "Potency", "setting": "[5]", "result": "inactive"}
    ]},
    {"compound": "CCOC(=O)C1OC1c1ccccc1", "note": "(stereo unspecified)", "values": [
      {"measurement": "Potency", "setting": "[1]", "result": "inactive"},
      {"measurement": "Potency", "setting": "[2]", "result": "36.3 µM (active)"},
      {"measurement": "Potency", "setting": "[6]", "result": "32.4 µM (active) and 22.4 µM (active)"},
      {"measurement": "Potency", "setting": "[4]", "result": "inactive"},
      {"measurement": "Potency", "setting": "[5]", "result": "inactive"}
    ]},
    {"compound": "O=Nc1ccc(O)cc1", "values": [
      {"measurement": "Potency", "setting": "[1]", "result": "39 µM (active)"},
      {"measurement": "Potency", "setting": "[2]", "result": "17.4 µM (active)"},
      {"measurement": "Potency", "setting": "[6]", "result": "31 µM (active) and 39.9 µM (active)"},
      {"measurement": "Potency", "setting": "[5]", "result": "inactive"}
    ]},
    {"compound": "ClC1=C(Cl)C(Cl)(Cl)C(Cl)=C1Cl", "values": [
      {"measurement": "Potency", "setting": "[1]", "result": "inactive"},
      {"measurement": "Potency", "setting": "[2]", "result": "inactive"},
      {"measurement": "Potency", "setting": "[6]", "result": "inactive"},
      {"measurement": "Potency", "setting": "[4]", "result": "inactive"},
      {"measurement": "Potency", "setting": "[5]", "result": "inactive"}
    ]},
    {"compound": "COC(=O)Nc1nc2ccc(Sc3ccccc3)cc2[nH]1", "values": [
      {"measurement": "Potency", "setting": "[1]", "result": "inactive"},
      {"measurement": "Potency", "setting": "[2]", "result": "25.2 µM (active) and inactive"},
      {"measurement": "Potency", "setting": "[6]", "result": "12.6 µM (active)"},
      {"measurement": "Potency", "setting": "[5]", "result": "inactive"}
    ]},
    {"compound": "CCCCOCCO", "values": [
      {"measurement": "Potency", "setting": "[1]", "result": "inactive"},
      {"measurement": "Potency", "setting": "[2]", "result": "inactive"},
      {"measurement": "Potency", "setting": "[3]", "result": "inactive"},
      {"measurement": "Potency", "setting": "[4]", "result": "inactive"},
      {"measurement": "Potency", "setting": "[5]", "result": "inactive"}
    ]},
    {"compound": "OCC1CCCO1", "note": "(stereo unspecified)", "values": [
      {"measurement": "Potency", "setting": "[1]", "result": "inactive"},
      {"measurement": "Potency", "setting": "[2]", "result": "40.7 µM (active) and inactive"},
      {"measurement": "Potency", "setting": "[6]", "result": "inactive"},
      {"measurement": "Potency", "setting": "[4]", "result": "inactive"},
      {"measurement": "Potency", "setting": "[5]", "result": "inactive"}
    ]},
    {"compound": "Cc1cc(O)c2c(c1)C(=O)c1cc(O)cc(O)c1C2=O", "values": [
      {"measurement": "Potency", "setting": "[1]", "result": "inactive"},
      {"measurement": "Potency", "setting": "[2]", "result": "inactive and 35.6 µM (active)"},
      {"measurement": "Potency", "setting": "[3]", "result": "12.3 µM (active) and 11.2 µM (active)"},
      {"measurement": "Potency", "setting": "[6]", "result": "8.94 µM (active)"},
      {"measurement": "Potency", "setting": "[5]", "result": "27.6 µM (active) and 22.4 µM (active)"}
    ]},
    {"compound": "Oc1ccc(OCc2ccccc2)cc1", "values": [
      {"measurement": "Potency", "setting": "[2]", "result": "34.8 µM (active) and 8.71 µM (active)"},
      {"measurement": "Potency", "setting": "[6]", "result": "19.6 µM (active) and 15.5 µM (active)"},
      {"measurement": "Potency", "setting": "[5]", "result": "inactive"}
    ]},
    {"compound": "Cc1cc(=O)[nH]c(C(C)C)n1", "values": [
      {"measurement": "Potency", "setting": "[1]", "result": "inactive"},
      {"measurement": "Potency", "setting": "[2]", "result": "inactive"},
      {"measurement": "Potency", "setting": "[3]", "result": "inactive"},
      {"measurement": "Potency", "setting": "[4]", "result": "inactive"},
      {"measurement": "Potency", "setting": "[5]", "result": "inactive"}
    ]},
    {"compound": "CS(=O)(=O)Nc1ccc([N+](=O)[O-])cc1Oc1ccccc1", "values": [
      {"measurement": "Potency", "setting": "[4]", "result": "inactive"}
    ]},
    {"compound": "NS(=O)(=O)c1cc2c(cc1Cl)NC=NS2(=O)=O", "values": [
      {"measurement": "Potency", "setting": "[4]", "result": "inactive"}
    ]}
  ]
}
